Screen size: about 5,500 compounds; about 2,000 (36%) were called active. Another 18% or so got no clear call; they are omitted. No stated cut-off is given here; in the data, active means normalized growth mostly below about 0.91 (no sharp cut-off); inconclusive means no clear call, values can overlap the other calls; inactive means mostly above about 0.92. The list shows a part of the results.
Assay: chemical genetic growth profiling, strain panel (AID 1159580);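 further: tested at 20 µM; growth read once vehicle control cultures reached saturation at 30 °C; 1 = growth at the plate median or of vehicle wells; lower values mean less growth of the strain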
Conditions: growth OD

Measured: normalized growth

COc1cc(-c2coc3cc(OCc4ccccc4)c(OC)c(O)c3c2=O)cc(OCc2ccccc2)c1OC
inactive: S. cerevisiae deletion strains, locus YAL013W, strain DEP1, hits give low values 1.04 | S. cerevisiae deletion strains, locus YBR021W, strain FUR4, hits give low values 1.01 | S. cerevisiae deletion strains, locus YBR229C, strain ROT2, hits give low values 0.995 | S. cerevisiae deletion strains, locus YCL029C, strain bik1, hits give low values 0.981 | S. cerevisiae deletion strains, locus YDL035C, strain GPR1, hits give low values 1.03 | S. cerevisiae deletion strains, locus YDL074C, strain BRE1, hits give low values 1.02 | S. cerevisiae deletion strains, locus YDL101C, strain DUN1, hits give low values 0.99 | S. cerevisiae deletion strains, locus YDL185W, strain tfp1, hits give low values 0.989 | S. cerevisiae deletion strains, locus YDL192W, strain arf1, hits give low values 0.981 | S. cerevisiae deletion strains, locus YDR101C, strain arx1, hits give low values 0.991 | S. cerevisiae deletion strains, locus YDR150W, strain NUM1, hits give low values 1.01 | S. cerevisiae deletion strains, locus YDR162C, strain NBP2, hits give low values 1.02 | S. cerevisiae deletion strains, locus YDR318W, strain mcm21, hits give low values 0.992 | S. cerevisiae deletion strains, locus YDR388W, hits give low values 0.981 | S. cerevisiae deletion strains, locus YDR502C, strain sam2, hits give low values 0.991 | S. cerevisiae deletion strains, locus YEL061C, strain CIN8, hits give low values 1.01 | S. cerevisiae deletion strains, locus YER110C, hits give low values 0.974 | S. cerevisiae deletion strains, locus YER155C, strain BEM2, hits give low values 0.999 | S. cerevisiae deletion strains, locus YER167W, strain BCK2, hits give low values 1 | S. cerevisiae deletion strains, locus YGL078C, strain dbp3, hits give low values 0.988 | S. cerevisiae deletion strains, locus YGL086W, strain mad1, hits give low values 0.975 | S. cerevisiae deletion strains, locus YGL248W, strain PDE1, hits give low values 0.973 | S. cerevisiae deletion strains, locus YGR078C, strain PAC10, hits give low values 1 | S. cerevisiae deletion strains, locus YGR135W, strain pre9, hits give low values 0.986 | S. cerevisiae deletion strains, locus YGR229C, strain SMI1, hits give low values 1.04 | S. cerevisiae deletion strains, locus YGR252W, strain gcn5, hits give low values 1.07 | S. cerevisiae deletion strains, locus YHR030C, strain SLT2, hits give low values 0.989 | S. cerevisiae deletion strains, locus YHR079C, strain IRE1 (second series), hits give low values 0.98 | S. cerevisiae deletion strains, locus YHR094C, strain hxt1, hits give low values 0.978 | S. cerevisiae deletion strains, locus YHR129C, strain ARP1, hits give low values 0.986 | S. cerevisiae deletion strains, locus YHR200W, strain rpn10, hits give low values 0.988 | S. cerevisiae deletion strains, locus YIL066C, strain RNR3, hits give low values 0.982 | S. cerevisiae deletion strains, locus YIL073C, strain SPO22, hits give low values 0.969 | S. cerevisiae deletion strains, locus YIL125W, strain kgd1, hits give low values 0.984 | S. cerevisiae deletion strains, locus YIR030C, strain dcg1, hits give low values 0.988 | S. cerevisiae deletion strains, locus YJL095W, strain BCK1, hits give low values 0.972 | S. cerevisiae deletion strains, locus YJL134W, strain LCB3, hits give low values 0.993 | S. cerevisiae deletion strains, locus YJL168C, strain set2, hits give low values 0.977 | S. cerevisiae deletion strains, locus YJL187C, strain SWE1 (second series), hits give low values 0.968 | S. cerevisiae deletion strains, locus YJR043C, strain POL32, hits give low values 1.04 | S. cerevisiae deletion strains, locus YJR075W, strain HOC1, hits give low values 1.01 | S. cerevisiae deletion strains, locus YKL009W, strain mrt4, hits give low values 0.968 | S. cerevisiae deletion strains, locus YKL068W, hits give low values 0.992 | S. cerevisiae deletion strains, locus YKL085W, strain MDH1 (second series), hits give low values 1.03 | S. cerevisiae deletion strains, locus YKL085W, strain MDH1, hits give low values 1.03 | S. cerevisiae deletion strains, locus YKL190W, strain CNB1, hits give low values 1.01 | S. cerevisiae deletion strains, locus YKR001C, strain vps1, hits give low values 0.964 | S. cerevisiae deletion strains, locus YLR039C, strain RIC1, hits give low values 1.05 | S. cerevisiae deletion strains, locus YLR058C, strain SHM2, hits give low values 0.989 | S. cerevisiae deletion strains, locus YLR102C, strain apc9, hits give low values 0.98 | S. cerevisiae deletion strains, locus YLR262C, strain YPT6, hits give low values 1.08 | S. cerevisiae deletion strains, locus YLR268W, strain sec22, hits give low values 0.967 | S. cerevisiae deletion strains, locus YLR330W, strain CHS5, hits give low values 0.994 | S. cerevisiae deletion strains, locus YLR342W, strain FKS1 (second series), hits give low values 1.02 | S. cerevisiae deletion strains, locus YLR371W, strain rom2, hits give low values 0.97 | S. cerevisiae deletion strains, locus YLR418C, strain cdc73, hits give low values 0.983 | S. cerevisiae deletion strains, locus YML016C, strain PPZ1, hits give low values 0.991 | S. cerevisiae deletion strains, locus YML032C, strain rad52, hits give low values 1 | S. cerevisiae deletion strains, locus YML124C, strain tub3, hits give low values 0.983 | S. cerevisiae deletion strains, locus YMR078C, strain ctf18, hits give low values 0.975 | S. cerevisiae deletion strains, locus YMR223W, strain ubp8, hits give low values 0.99 | S. cerevisiae deletion strains, locus YMR307W, strain GAS1, hits give low values 1.12 | S. cerevisiae deletion strains, locus YNL067W, strain RPL9B, hits give low values 0.984 | S. cerevisiae deletion strains, locus YNL233W, strain BNI4, hits give low values 0.977 | S. cerevisiae deletion strains, locus YNL250W, strain rad50, hits give low values 0.971 | S. cerevisiae deletion strains, locus YNL271C, strain bni1, hits give low values 0.981 | S. cerevisiae deletion strains, locus YNL298W, strain CLA4, hits give low values 0.982 | S. cerevisiae deletion strains, locus YNL307C, strain MCK1, hits give low values 0.969 | S. cerevisiae deletion strains, locus YNL322C, strain KRE1, hits give low values 0.999 | S. cerevisiae deletion strains, locus YNR052C, strain pop2, hits give low values 0.991 | S. cerevisiae deletion strains, locus YOL006C, strain TOP1, hits give low values 0.936 | S. cerevisiae deletion strains, locus YOL012C, strain htz1 0.883 | S. cerevisiae deletion strains, locus YOL147C, strain pex11, hits give low values 0.989 | S. cerevisiae deletion strains, locus YOR061W, strain CKA2, hits give low values 0.989 | S. cerevisiae deletion strains, locus YOR069W, strain VPS5, hits give low values 0.99 | S. cerevisiae deletion strains, locus YOR136W, strain idh2, hits give low values 0.98 | S. cerevisiae deletion strains, locus YOR144C, strain elg1, hits give low values 1 | S. cerevisiae deletion strains, locus YOR184W, strain ser1, hits give low values 0.979 | S. cerevisiae deletion strains, locus YOR316C, strain cot1, hits give low values 0.981 | S. cerevisiae deletion strains, locus YPL055C, strain LGE1, hits give low values 0.987 | S. cerevisiae deletion strains, locus YPR119W, strain clb2, hits give low values 0.981 | S. cerevisiae deletion strains, locus YPR141C, strain kar3, hits give low values 0.963 | S. cerevisiae deletion strains, locus YPR163C, strain tif3, hits give low values 0.989 | S. cerevisiae deletion strains, locus YPR167C, strain met16, hits give low values 0.988 | S. cerevisiae deletion strains, strain wtn01, hits give low values 0.981 | S. cerevisiae strains, strain wild type, hits give low values 1

— PubChem BioAssay AID1159580 (chemical genetic matrix, 2015)
